In the supplement of paper PMC12645437, “Orthogonal IMiD-Degron Pairs Induce Selective Protein Degradation in Cells” (ACS Chemical Biology, 2025):
In all, about 8,300 sequences were measured (“log2 fold change of degron read counts, EGFP-low vs EGFP+ sorted cells (limma voom), compound-induced degradation”: median about -1.1, highest 2% from about 3.2 on). The entries come from a sample that favours the highest values as a whole.

T1: CRBN, Q96SW2
T1 chain: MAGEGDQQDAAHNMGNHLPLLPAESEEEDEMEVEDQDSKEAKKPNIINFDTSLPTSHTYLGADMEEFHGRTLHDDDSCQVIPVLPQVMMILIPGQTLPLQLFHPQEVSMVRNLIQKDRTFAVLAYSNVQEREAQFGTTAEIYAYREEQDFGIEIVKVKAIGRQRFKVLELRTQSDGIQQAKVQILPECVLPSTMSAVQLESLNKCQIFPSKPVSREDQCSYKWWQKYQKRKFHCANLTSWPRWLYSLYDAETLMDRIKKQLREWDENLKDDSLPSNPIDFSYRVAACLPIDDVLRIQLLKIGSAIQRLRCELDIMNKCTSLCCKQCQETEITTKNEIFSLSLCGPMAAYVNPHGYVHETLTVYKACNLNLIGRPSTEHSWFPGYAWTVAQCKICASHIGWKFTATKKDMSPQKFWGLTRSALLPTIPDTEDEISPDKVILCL


Biological target: T1, CRBN, Q96SW2
Assay: log2 fold change of degron read counts, EGFP-low vs EGFP+ sorted cells (limma voom), compound-induced degradation; higher = more compound-induced degradation of the degron-EGFP fusion; degrons are variants of IKZF1/3 zinc finger 2; compound dose not given here
Conditions: Jurkat, 18 h
[1] = compound: compound 19 (5-tert-butyl-thalidomide)
[2] = compound: compound 22 (5-morpholino-thalidomide)
[3] = compound: compound 33 (diphenyl IMiD analogue)
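Also: pooled lentiviral library of zinc finger degron-EGFP fusions in mCherry-positive Jurkat cells, FACS-sorted after compound exposure, with degron abundance counted by next-generation sequencing.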

Sequence	log2 fold change of degron read counts [1]	log2 fold change of degron read counts [2]	log2 fold change of degron read counts [3]	log2 fold change of degron read counts (compound: thalidomide)
LMCEICGFLCTQKGNLLRHIKL [46L_47M_49E_50I_52G_53F_54L_55C_67L_, Q9UKT9]	-1.21	-1.08	0.82	0.189
LGCEICGFFCTQKGNLLRHIKL [46L_47G_49E_50I_52G_53F_54F_55C_67L_, Q9UKT9]	1.15	0.461	0.628	0.198
FICEQCGAEFTQKGNLLRHIKL [46F_47I_49E_50Q_52G_53A_54E_55F_67L_, Q9UKT9]	-2.28	-1.92	-1.09	-0.382
FMCSVCGHPFTQKGNLLRHIKL [46F_47M_49S_50V_52G_53H_54P_55F_67L_, Q9UKT9]	-2.27	-1.78	-1.3	-1.51
LLCNQCGFMCTQKGNLLRHIKL [46L_47L_49N_50Q_52G_53F_54M_55C_67L_, Q9UKT9]	-1.85	-1.98	-1.61	-1.33
FYCDQCGAYFTQKGNLLRHIKL [46F_47Y_49D_50Q_52G_53A_54Y_55F_67L_, Q9UKT9]	-0.745	-1.31	-1.38	-2.23
FDCNQCGHQFTQKGNLLRHIKL [46F_47D_49N_50Q_52G_53H_54Q_55F_67L_, Q9UKT9]	-2.63	-3.11	-2.64	-2.65
FDCEICGAHFTQKGNLLRHIKL [46F_47D_49E_50I_52G_53A_54H_55F_67L_, Q9UKT9]	3.28	0.822	-0.326	1.02
FSCEICGAHFTQKGNLLRHIKL [46F_47S_49E_50I_52G_53A_54H_55F_67L_, Q9UKT9]	2.47	0.831	0.776	0.206
FVCEICGAHFTQKGNLLRHIKL [46F_47V_49E_50I_52G_53A_54H_55F_67L_, Q9UKT9]	0.302	1.59	1.49	1.95
FVCEICGRHFTQKGNLLRHIKL [46F_47V_49E_50I_52G_53R_54H_55F_67L_, Q9UKT9]	-2.45	-1.78	-2.13	-0.209
FTCEICGHLFTQKGNLLRHIKL [46F_47T_49E_50I_52G_53H_54L_55F_67L_, Q9UKT9]	-2.72	-3.75	-2.61	-2.41
FYCPICGHCFTQKGNLLRHIKL [46F_47Y_49P_50I_52G_53H_54C_55F_67L_, Q9UKT9]	-1.24	-1.33	-0.382	-1.61
FNCPVCGANFTQKGNLLRHIKL [46F_47N_49P_50V_52G_53A_54N_55F_67L_, Q9UKT9]	1.79	0.637	0.771	0.306
FVCPVCGANFTQKGNLLRHIKL [46F_47V_49P_50V_52G_53A_54N_55F_67L_, Q9UKT9]	-0.407	2.43	1.69	2.77
FSCPVCGANFTQKGNLLRHIKL [46F_47S_49P_50V_52G_53A_54N_55F_67L_, Q9UKT9]	1.92	1.29	1.78	0.865
FMCPVCGANFTQKGNLLRHIKL [46F_47M_49P_50V_52G_53A_54N_55F_67L_, Q9UKT9]	-0.564	1.22	2.92	1.69
FECNICGANFTQKGNLLRHIKL [46F_47E_49N_50I_52G_53A_54N_55F_67L_, Q9UKT9]	-1.93	-1.27	1.75	2.22
FWCNICGANFTQKGNLLRHIKL [46F_47W_49N_50I_52G_53A_54N_55F_67L_, Q9UKT9]	2.27	3.62	1.88	0.44
FQCPVCGANFTQKGNLLRHIKL [46F_47Q_49P_50V_52G_53A_54N_55F_67L_, Q9UKT9]	0.19	2.02	1.9	3.48
FWCPVCGANFTQKGNLLRHIKL [46F_47W_49P_50V_52G_53A_54N_55F_67L_, Q9UKT9]	3.05	3.85	2.12	1.69
FECPVCGANFTQKGNLLRHIKL [46F_47E_49P_50V_52G_53A_54N_55F_67L_, Q9UKT9]	-0.535	-0.523	2.7	3.16
FLCPVCGANFTQKGNLLRHIKL [46F_47L_49P_50V_52G_53A_54N_55F_67L_, Q9UKT9]	-0.132	0.243	1.67	1.54
FYCNICGANFTQKGNLLRHIKL [46F_47Y_49N_50I_52G_53A_54N_55F_67L_, Q9UKT9]	1.69	2.89	1.33	0.00754
FYCPVCGANFTQKGNLLRHIKL [46F_47Y_49P_50V_52G_53A_54N_55F_67L_, Q9UKT9]	2.82	3.69	2.32	1.3
